Assay outcomes from PubChem BioAssay.
PAFAH1B3 inh – PAFAH1B3 (human) inhibition; inhibition, % at 3.39 µM; recombinant PAFAH1B3, FP-rhodamine probe, fluorescence polarization; Q15102; 0.28% of 340,000 active; AID 492972;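 active means inhibition above the screen-wide average of all tested compounds plus 3 SD, cut at about 25% in these data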
Target sequence (Q15102 whole entry, looked up): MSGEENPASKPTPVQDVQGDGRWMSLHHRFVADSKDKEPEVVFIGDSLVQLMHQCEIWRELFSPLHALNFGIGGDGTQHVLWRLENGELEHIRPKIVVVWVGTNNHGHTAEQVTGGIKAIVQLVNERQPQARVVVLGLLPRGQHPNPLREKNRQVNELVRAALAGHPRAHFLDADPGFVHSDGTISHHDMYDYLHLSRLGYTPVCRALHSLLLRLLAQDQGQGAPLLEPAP
PAFAH2 FP inh – PAFAH2 (human) inhibition; Q99487; recombinant PAFAH2, FP-rhodamine activity probe, fluorescence polarization; inhibition, % at 3.39 µM; 0.99% of 340,000 active; AID 492956;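 active means inhibition above the mean over all tested compounds plus 3 SD, cut at about 30% in these data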;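 further: inhibitors block probe labeling of enzyme so polarization drops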
pPAFAH inh – inhibitors of human plasma PAF acetylhydrolase (pPAFAH); Q13093; recombinant pPAFAH, FP-rhodamine probe fluorescence polarization; inhibition, % at 3.39 µM; 1.5% of 330,000 active;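 active means inhibition above the mean inhibition across the screen plus 3 SD, cut at about 25% in these data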;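 further: inhibitors block binding of the rhodamine activity-based probe so polarization drops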
PAFAH1B2 inh – inhibitors of human PAFAH1B2; recombinant PAFAH1B2, FP-rhodamine activity probe, fluorescence polarization; inhibition, % at 3.39 µM; 1.2% of 340,000 active; AID 492953;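 active means inhibition above the mean of all tested compounds plus 3 SD, cut at about 24% in these data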
PME-1 inh – PME-1 (human) inhibition; Q9Y570; recombinant PME-1, FP-Rh probe fluorescence polarization; inhibition, % at 5.9 µM; 0.53% of 320,000 active;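 active means inhibition above the campaign mean of all compounds plus 3 SD, cut at about 26% in these data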;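 further: competitive labeling of PME-1 active site by serine hydrolase directed probe; inhibitors block probe labeling so polarization falls and inhibition rises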
Target sequence (Q9Y570 whole entry, looked up): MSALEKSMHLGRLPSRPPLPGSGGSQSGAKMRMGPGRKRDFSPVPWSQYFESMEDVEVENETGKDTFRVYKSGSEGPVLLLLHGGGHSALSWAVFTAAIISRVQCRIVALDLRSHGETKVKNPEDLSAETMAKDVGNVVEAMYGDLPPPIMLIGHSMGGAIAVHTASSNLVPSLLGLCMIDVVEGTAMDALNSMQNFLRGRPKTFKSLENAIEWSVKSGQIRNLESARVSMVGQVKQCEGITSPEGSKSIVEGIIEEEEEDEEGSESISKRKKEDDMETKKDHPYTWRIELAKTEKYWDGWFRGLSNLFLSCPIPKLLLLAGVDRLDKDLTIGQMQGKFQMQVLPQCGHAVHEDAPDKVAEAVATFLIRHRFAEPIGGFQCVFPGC
Fam108B counter – blocks mouse Fam108B hydrolase in RBBP9 counter-screen; AID 1947; inhibition, % at 9.51 µM; 0.33% of 300,000 active; recombinant Fam108B, FP-Rh probe fluorescence polarization;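 active means inhibition above the screen mean inhibition plus 3 SD, computed separately per campaign, cut at about 18% in these data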;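 further: inhibitors lower polarization as less probe binds the enzyme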
Hits are given with their value; - = inactive; . = not tested or not shown. A selection: hits, their analogues and other compounds. The true share with any hit is near 2.8%.

SMILES | PAFAH1B3 inh | PAFAH2 FP inh | pPAFAH inh | PAFAH1B2 inh | PME-1 inh | Fam108B counter
COC(=O)N1C(=O)[C@](CC(C)C)(c2ccccc2)N1C(=O)OC | - | - | - | - | 28 | -
O=C(OCC(=O)c1ccc(Cl)s1)c1cnccn1 | - | - | 26 | - | - | -
CC(C)Cc1csc(NC(=O)c2ccccc2Cl)c1C(=O)O | - | - | - | - | - | -
O=c1c2c(nc3n1CCCCC3)-c1ccccc1CC21CCCC1 | - | - | - | 28 | - | -
Cc1cc(C)cc(NC(=O)CSc2nc(=O)n3cc(C)ccc3n2)c1 | - | - | 25 | - | - | -
O=C(c1cc([N+](=O)[O-])ccc1N1CCN(S(=O)(=O)c2ccc(Cl)c(Cl)c2)CC1)N1CCOCC1 | - | - | - | 37 | - | -
O=C(Nc1cccc([N+](=O)[O-])c1)c1cc2ccccc2cc1O | - | - | 33.9 | - | - | -
CN(C)C(=O)CCc1ccc2c3c([nH]c2c1)[C@]1(C)[C@@H](C(=O)N2CCCCC2)C[C@H](CC(=O)NCC24CC5CC(CC(C5)C2)C4)C(=O)N1CC3 | - | - | 31 | - | . | .
COc1ccc(S(=O)(=O)NCC(=O)NCc2cc(=O)n(C)c(=O)n2C)cc1C | - | - | - | - | - | -
C=C1CCC[C@]2(C)C[C@H]3OC(=O)C(CNC(C)(CO)CO)[C@H]3CC12 (stereo partly drawn) | - | 33 | - | 28 | - | -
CCOC(=O)CC(=O)CSc1nc(N)c(C#N)c(-c2ccc(F)cc2)c1C#N | - | - | 28 | - | - | -
COC(=O)[C@@]1(C)[C@H]2C(=O)N(C)C(=O)[C@H]2[C@H]2CN=C(SCc3ccc(Cl)cc3)N21 | - | - | - | 29 | . | .
COc1ccc(C(=O)OCC(=O)Nc2ccc(F)c(F)c2)cc1OC | - | 82 | 30 | - | - | -
O=C(COC(=O)c1ccccc1Cl)Nc1cccnc1Cl | - | - | - | - | - | .
O=C(COC(=O)Cc1ccc(Cl)cc1)NC1CCCC1 | - | - | 26 | - | - | .
O=c1oc(-c2ccccc2[N+](=O)[O-])nc2ccccc12 | - | 45 | - | - | - | -
S=C(Nc1ccc(Oc2ccccc2)cc1)N1CCOCC1 | 115 | 127 | - | 93 | - | -
COc1cc(C)c(Cl)cc1S(=O)(=O)NCc1ccccn1 | - | - | - | - | - | -
C[C@H](CO)N1C[C@H](C)[C@@H](CN(C)C(=O)Nc2ccccc2)Oc2c(NC(=O)Nc3ccc(C(F)(F)F)cc3)cccc2C1=O | - | - | - | 36 | . | .
Cc1cc(C)c(NC(=O)CNC(=O)COC(=O)Cc2ccccc2C)c(C)c1 | - | - | - | - | - | .
CN(C)c1ccc(CNC(=O)CN(C)S(=O)(=O)c2cccc3cccnc23)cc1 | - | - | - | - | 33 | -
COc1ccc(CCNc2oc(COc3ccc(Br)cc3)nc2C#N)cc1OC | - | - | - | 28.3 | - | -
Cc1ccc(S(=O)(=O)c2nc(-c3ccco3)oc2SC(C)C)cc1 | - | - | - | - | - | -
COCCCNC(=O)C1=CCN(S(=O)(=O)c2ccc(C)cc2)CC1 | - | - | - | - | - | -
CCOc1ccc(N(CC)C(=O)COc2cc(=O)n(CC)c3ccccc23)cc1 | - | - | - | - | - | -
SMILES | PAFAH1B3 inh | PAFAH2 FP inh | pPAFAH inh | PAFAH1B2 inh | PME-1 inh | Fam108B counter
O=c1cc(-c2ccccc2)[nH]n2cnnc12 | - | - | - | - | - | -
O=C(C1CCN(S(=O)(=O)c2cccc3cccnc23)CC1)N1CCn2c1nc1ccccc12 | - | - | - | - | 28 | -
Cc1ccccc1NC(=O)CSc1ccsc1[N+](=O)[O-] | - | - | 27 | - | - | -
CN(C)CC1C2CCC(C2)C1O (stereo not drawn) | - | - | . | - | . | .
COCCN1C=C2C(=O)C(C)(OC(=O)c3cccs3)C(=O)C=C2C=C1CCCC(=O)OC (stereo not drawn) | - | - | - | - | - | -
Cc1ccccc1C(=O)NCC(=O)NCC1(N2CCOCC2)CCCCC1 | - | - | - | - | - | -
CCCCC(CC)CNC(=O)Cn1c(=S)[nH]c2ncccc2c1=O (stereo not drawn) | . | . | - | . | - | -
COC/C=C/C1=CC2=CC(=O)C(C)(O)C(=O)C2=CO1 (stereo not drawn) | . | . | 48 | . | - | -
O=C(C1CCCCC1)N1CCN(S(=O)(=O)c2ccc(Cl)cc2)CC1 | - | - | - | 27 | - | -
O=c1[nH]c(SCCOc2cccc3ccccc23)nc2ccccc12 | - | - | - | - | - | -
O=C1[C@@H]2CSCN2C(=O)CN1Cc1c(F)cccc1Cl | - | - | - | - | - | -
CCOC(=O)c1cnc2c(C(=O)OC)cccc2c1NCc1cccnc1 | - | - | - | - | - | -
Cc1ccc(NC(=O)CCCn2nc(C)c3c(C)n(-c4ccccc4)nc3c2=O)c(Cl)c1 | - | - | - | - | - | -
NC(=O)COC(=O)c1cccc(NS(=O)(=O)/C=C/c2ccccc2)c1 | - | - | - | - | - | -
CCC(CO)Nc1nc2ccc(Cl)cc2c2ccccc12 (stereo not drawn) | - | - | 27 | - | - | -
O=C(O)c1ccc(N2N=C(c3ccccc3)CC2c2ccccc2)cc1 (stereo not drawn) | - | - | 32.1 | - | - | -
O=C(Nc1cc([N+](=O)[O-])ccc1O)c1ccc2c(c1)C(=O)N(Cc1ccco1)C2=O | - | - | 30 | - | - | -
CC1(OC(=O)c2ccc(Cl)nc2)C(=O)C=C2C=C(C3CC3)OC=C2C1=O (stereo not drawn) | . | . | 44 | . | - | 20
CC(OC(=O)Cc1ccccc1[N+](=O)[O-])C(=O)NC(=O)NC1CCCCC1 (stereo not drawn) | - | - | - | - | - | -
O=C(Cc1cccs1)NNC(=S)NCc1ccc(Cl)cc1 | - | - | - | 55 | - | -
CN(C)c1ccc(O)c2c1CC1CC3C(N(C)C)C(=O)C(C(N)=O)=C(O)[C@@]3(O)C(=O)C1=C2O (stereo partly drawn) | - | - | 33.4 | - | - | -
CC1CN(c2ccc(Cl)cc2)c2nc3c(c(=O)[nH]c(=O)n3C)n2C1 (stereo not drawn) | - | - | . | - | . | .
O=C(Nc1ccccc1)Nc1ncc([N+](=O)[O-])s1 | - | - | . | - | . | .
O=C(c1ccc(C(F)(F)F)cc1)N1CCN(c2ccc(N3CCOCC3)nn2)CC1 | - | - | - | - | - | -
COCCCNC(=O)Cn1ccc(NC(=O)OCc2ccccc2)nc1=O | - | - | - | - | - | .
O=c1[nH]c2cc(Cl)ccc2c(O)c1-c1cccc(Oc2ccccc2)c1 | - | - | - | 31.6 | - | -
